Here are results for 13 compounds from PubChem BioAssay.

Structures are written as SMILES. Activity calls are given as the source filed them.

The nature of assay [1]: optical density shifts of acrAB sulA E. coli – strain DRC41, OD650, 48 h, E. coli filamentation inducer project, primary screen (AID 1152).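 Note: E. coli MC1000 strain DRC41 lacking acrAB efflux pump and sulA.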 As to conditions: higher = more signal, called active from +8 up or from −8 down.
Assay [2] in a line: probe aLefty1 binding on compound microarray – biochemical, small-molecule microarray, 635/667 nm fluorescence, primary screen (AID 1153).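 Note: score merges spot fluorescence with signal-to-noise ratio from the scanned slide images.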 The settings on record: higher = more signal.
A short description of assay [3]: plasmodial surface anion channel blockers, osmotic lysis – cell-based, P. falciparum Indochina, OD700, 1 h, primary screen (AID 1154). The settings on record: P. falciparum Indochina infected RBC osmotic lysis, higher = more signal, called active from +8 up or from −8 down.
The nature of assay [4]: plasmodial surface anion channel blockers, osmotic lysis – cell-based, P. falciparum Indochina, OD700, 2 h, primary screen (AID 1155).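 Note: lysis reports solute entry through the parasite surface anion channel PSAC.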 The settings on record: P. falciparum Indochina infected erythrocytes, higher = more signal, called active from +8 up or from −8 down.
A short description of assay [5]: changes in parasitized red cell lysis, either direction – P. falciparum Indochina, OD700, 3 h, PSAC antagonist project, primary screen (AID 1156). The settings on record: P. falciparum-infected erythrocytes, osmotic lysis, higher = more signal, called active from +8 up or from −8 down.
Assay [6] in a line: plasmodial surface anion channel blockers, osmotic lysis – cell-based, P. falciparum Indochina, OD700, 18 h, primary screen (AID 1157). The settings on record: P. falciparum Indochina infected erythrocytes, osmotic lysis OD700, 18 h; higher = more signal, called active from +8 up or from −8 down.
A short description of assay [7]: S6 kinase pathway phospho-S6 level changes – cell-based, A549, cytoblot, luminescence, serum-stimulated, primary screen (AID 1158).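 Note: serum-stimulated A549 lung adenocarcinoma cells; signal is phosphorylated S6 detected by cytoblot immunostaining with HRP secondary.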 As to conditions: 5 h, higher = more signal.
Assay [8] addresses NADPH oxidase 2 (Homo sapiens) (UniProt P04839). The experiment in a line: compounds shifting NOX2 Amplex Red fluorescence – cell-based, HEK293-NOX2, PMA-stimulated, NOX inhibitor project, primary screen (AID 1159). Note: test concentration not given here. As to conditions: 45 min, higher = more signal, called active from +8 up or from −8 down.
Assay [9] addresses NADPH oxidase 4 (Homo sapiens) (UniProt Q9NPH5). Put plainly: compounds shifting NOX4 Amplex Red fluorescence – cell-based, HEK293-NOX4, tetracycline-induced, NOX inhibitor project, primary screen (AID 1160). As to conditions: HEK293-NOX4, Amplex Red H2O2 fluorescence, 45 min; higher = more signal, called active from +8 up or from −8 down.
For assay [10], the target named is NADPH oxidase 5 (Homo sapiens) (UniProt Q96PH1). The experiment in a line: compounds shifting NOX5 Amplex Red fluorescence – cell-based, HEK293-NOX5, NOX inhibitor project, primary screen (AID 1161). As to conditions: HEK293-NOX5, ionomycin, 45 min, higher = more signal.
Chain of NADPH oxidase 5 (Homo sapiens) (Q96PH1 whole entry, looked up): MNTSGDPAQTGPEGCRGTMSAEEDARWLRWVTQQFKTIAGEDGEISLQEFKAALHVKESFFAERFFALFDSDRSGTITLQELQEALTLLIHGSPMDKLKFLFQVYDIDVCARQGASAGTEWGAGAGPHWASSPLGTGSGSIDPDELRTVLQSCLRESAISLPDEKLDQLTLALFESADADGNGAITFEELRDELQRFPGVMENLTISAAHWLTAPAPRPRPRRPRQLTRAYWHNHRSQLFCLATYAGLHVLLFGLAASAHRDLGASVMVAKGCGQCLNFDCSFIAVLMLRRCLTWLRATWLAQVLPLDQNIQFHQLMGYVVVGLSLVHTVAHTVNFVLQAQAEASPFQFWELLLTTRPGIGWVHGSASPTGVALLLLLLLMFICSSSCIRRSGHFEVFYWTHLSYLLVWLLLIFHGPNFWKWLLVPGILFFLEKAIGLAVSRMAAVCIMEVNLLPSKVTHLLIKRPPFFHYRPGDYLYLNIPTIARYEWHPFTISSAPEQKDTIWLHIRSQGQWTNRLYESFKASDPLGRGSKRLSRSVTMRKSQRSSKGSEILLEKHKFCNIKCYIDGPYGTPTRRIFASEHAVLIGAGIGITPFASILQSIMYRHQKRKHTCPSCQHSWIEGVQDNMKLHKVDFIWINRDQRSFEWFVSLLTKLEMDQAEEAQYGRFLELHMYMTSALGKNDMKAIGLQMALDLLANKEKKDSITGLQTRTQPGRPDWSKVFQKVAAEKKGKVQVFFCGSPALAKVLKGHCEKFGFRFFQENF

Chain of NADPH oxidase 2 (Homo sapiens) (P04839 whole entry, looked up): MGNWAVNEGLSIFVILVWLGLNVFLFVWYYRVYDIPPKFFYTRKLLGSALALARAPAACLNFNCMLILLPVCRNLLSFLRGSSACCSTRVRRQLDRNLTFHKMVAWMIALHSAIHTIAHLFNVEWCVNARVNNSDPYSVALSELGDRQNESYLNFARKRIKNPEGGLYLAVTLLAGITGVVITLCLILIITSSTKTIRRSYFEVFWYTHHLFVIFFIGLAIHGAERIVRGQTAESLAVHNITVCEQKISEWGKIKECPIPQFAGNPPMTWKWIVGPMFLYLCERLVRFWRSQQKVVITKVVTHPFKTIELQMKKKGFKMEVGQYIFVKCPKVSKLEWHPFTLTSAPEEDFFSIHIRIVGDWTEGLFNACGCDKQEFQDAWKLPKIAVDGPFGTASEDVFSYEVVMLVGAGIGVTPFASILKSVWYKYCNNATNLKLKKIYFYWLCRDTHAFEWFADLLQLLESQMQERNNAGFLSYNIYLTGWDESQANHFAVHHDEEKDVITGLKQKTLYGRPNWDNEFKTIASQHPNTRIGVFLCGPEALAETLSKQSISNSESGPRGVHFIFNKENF
Chain of NADPH oxidase 4 (Homo sapiens) (Q9NPH5 whole entry, looked up): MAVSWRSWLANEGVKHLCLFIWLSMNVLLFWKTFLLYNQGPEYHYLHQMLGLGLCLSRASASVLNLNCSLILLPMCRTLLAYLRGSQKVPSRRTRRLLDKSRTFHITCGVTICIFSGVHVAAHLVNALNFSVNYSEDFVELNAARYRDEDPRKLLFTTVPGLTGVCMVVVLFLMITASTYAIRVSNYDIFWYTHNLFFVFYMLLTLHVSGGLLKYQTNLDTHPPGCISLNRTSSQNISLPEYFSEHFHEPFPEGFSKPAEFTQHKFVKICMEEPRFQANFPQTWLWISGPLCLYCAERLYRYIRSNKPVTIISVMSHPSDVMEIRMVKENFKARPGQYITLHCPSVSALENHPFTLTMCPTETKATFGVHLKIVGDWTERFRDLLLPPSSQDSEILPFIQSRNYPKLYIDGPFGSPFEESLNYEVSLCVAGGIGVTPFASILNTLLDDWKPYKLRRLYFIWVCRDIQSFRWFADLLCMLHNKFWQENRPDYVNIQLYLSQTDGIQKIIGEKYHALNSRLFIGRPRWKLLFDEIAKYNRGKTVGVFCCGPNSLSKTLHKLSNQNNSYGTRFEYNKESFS

On to `N#Cc1ccc(NN2C(C(O)c3ccc(F)cc3)C=CC3C(=O)N(c4ccccc4)C(=O)C32)cc1` (stereo not given), for which the z-score is -0.922 (inactive) in [1]; 8.09 (active) in [3]; 1.4 (inactive) in assay [4]; 1.36 (inactive) in [5]; 1.29 (inactive) in assay [6]; -0.491 in assay [7]. In addition, the figures for the z-score in [8], in [9] and in assay [10] were -1.33 (inactive), -4.55 (inactive) and -2.9, respectively. Further, in assay [2], the composite z-score stood at 1.03.
For the compound `C=CCC(OC(C)=O)[C@@H]1[C@@H](N(Cc2ccc(-c3ccccc3)cc2)C(=O)Cc2ccc(F)cc2)c2cc(OCCCO)ccc2N1C(=O)Cc1ccc(OC)cc1` (stereo not given in full), the z-score was 0.246 (inactive) in [1]; 3.94 (inactive) in [3]; 0.477 (inactive) in assay [4]; -0.407 (inactive) in assay [5]; 0.259 (inactive) in [6]; -0.152 in assay [7]. Further, the values for the z-score in assay [8], in [9] and in assay [10] were 0.0982 (inactive), 0.675 (inactive) and 1.67, respectively. The same compound gave a composite z-score in [2] of 0.106.
In the case of `O=C1NC(=O)C2C1C=CC(C(O)c1ccco1)N2Nc1ccccn1` (stereo not given), the z-score in [1] is -1.23 (inactive); in assay [3], -0.379 (inactive); in assay [4], 0.74 (inactive); in [5], -0.314 (inactive); in [6] it was 0.581 (inactive); in assay [7] it was -1.19. For the same compound, the z-score in [8] was -1.35 (inactive); in assay [9], -2.89 (inactive); in assay [10] it was -1.78. In [2], this compound registered a composite z-score of -0.145.
`C=CCOC(=O)[C@H]1[C@@H]2C(=O)O[C@@H](c3ccccc3)[C@@H](c3ccccc3)N2[C@@H](c2ccc(OCCOC(=O)[C@H]3C[C@H]4C(=O)N[C@@H](CCCCNC(C)=O)C(=O)N4[C@H]3c3ccc(O)cc3)cc2)[C@]12C(=O)Nc1ccccc12`: the z-score in assay [1] was 3.24 (inactive); in assay [3] it was 1.59 (inactive); in assay [4], 0.512 (inactive); in [5], -0.821 (inactive); in assay [6], -0.927 (inactive); in assay [7], 1.4. The z-score in assay [8] is 1.89 (inactive); in assay [9], 1.44 (inactive); in assay [10], 1.04. In assay [2], this compound came in with a composite z-score of 0.026.
For `COc1cc2c(cc1O)C(C)N(Cc1ccc([N+](=O)[O-])o1)CC2` (stereo not given), the z-score in assay [1] was -0.984 (inactive); in assay [3], 18.3 (active); in assay [4], 2.09 (inactive); in assay [5], 0.831 (inactive); in [6], 0.424 (inactive); in assay [7] it was -0.31. The z-score is -4.17 (inactive) in assay [8], -2.17 (inactive) in assay [9] and -3.28 in assay [10]. Besides, the composite z-score in assay [2] came out at 0.245.
Regarding `CN1C(=O)C2C=CC(C(O)c3ccccn3)N(N(c3ccccc3)c3ccccc3)C2C1=O` (stereo not given), the z-score in assay [1] was -1.06 (inactive); in assay [3], 1.5 (inactive); in assay [4], 1.14 (inactive); in assay [5] it was 0.303 (inactive); in [6] it was 1.05 (inactive); in assay [7] it was -0.618. For the same compound, the z-score in assay [8] was -0.486 (inactive); in assay [9], -1.94 (inactive); in [10], -2.33. The compound also returned a composite z-score in assay [2] of 0.0774.
For `C=CC1c2cc(O)c(OC)cc2CCN1Cc1cc2c(cc1Br)OCO2` (stereo not given), the z-score in [1] was -1.93 (inactive); in assay [3] it was 15.1 (active); in [4], 3.15 (inactive); in [5], 1.57 (inactive); in assay [6] it was 1.01 (inactive); in assay [7], 0.0469. In addition, the z-score was -6.22 (inactive) in assay [8], -3.87 (inactive) in [9] and -4.16 in assay [10]. Moreover, the composite z-score in assay [2] stood at 0.274.
Turning to `O=C1O[C@H](c2ccccc2)[C@H](c2ccccc2)N2[C@H]1[C@@H](C(=O)O)[C@]1(C(=O)Nc3ccc(C#CC4=CCCCC4)cc31)[C@H]2c1ccc(O)cc1`, the z-score in assay [1] is -1.14 (inactive); in assay [3] it was -2.37 (inactive); in assay [4], -0.921 (inactive); in assay [5], -10.4 (active); in assay [6], -0.451 (inactive); in assay [7] it was -0.497. Also, the values for the z-score in [8], in assay [9] and in [10] were 1.62 (inactive), -3.15 (inactive) and -0.32, respectively. For the same compound, the composite z-score in assay [2] is -0.242.
For `COC(=O)c1c(CC[C@@H](CO)NC(=O)N2CCC[C@H]2Cn2cc(Cc3ccccc3)nn2)oc(C(C)=O)c1C(=O)OC`, the z-score in [1] is -0.195 (inactive); in assay [3] it was 0.133 (inactive); in assay [4], 0.258 (inactive); in assay [5], 0.876 (inactive); in assay [6], -0.033 (inactive); in assay [7], 0.567. For the same compound, the results for the z-score in assay [8], in assay [9] and in assay [10] were -1.79 (inactive), -0.894 (inactive) and -1.85, respectively. This compound displayed a composite z-score in assay [2] of -0.177.
For `CN1C(=O)C2C=CC(C(O)c3cccc(O)c3)N(Nc3ccccc3)C2C1=O` (stereo not given), the z-score in [1] was -0.85 (inactive); in assay [3], -0.0746 (inactive); in assay [4], 0.253 (inactive); in assay [5], -0.606 (inactive); in assay [6], 0.287 (inactive); in assay [7], -0.967. The z-score in assay [8] was -2.6 (inactive); in assay [9] it was -5.27 (inactive); in assay [10] it was -4.62. The same compound yielded a composite z-score in [2] of 0.147.
Regarding `C=CCN1Cc2ccccc2[C@H]2OC(c3ccc(OCCCO)cc3)=N[C@@]2(CC=C)C1=O`, the z-score in assay [1] is 0.831 (inactive); in assay [3], 29.9 (active); in assay [4], 25.7 (active); in assay [5] it was 1.97 (inactive); in assay [6], 6.4 (inactive); in [7], 0.0524. In addition, the values for the z-score in assay [8], in assay [9] and in assay [10] were -1.66 (inactive), 0.367 (inactive) and 0.034, respectively. The compound also displayed a composite z-score in assay [2] of 0.692.
`CCOC(=O)C[C@H]1[C@H](OC(=O)c2cc3ccccc3oc2=O)[C@@H](NC(=O)c2ccc(-c3ccccc3)cc2)c2cc(OCCCO)ccc2N1C(=O)c1ccccc1`: the z-score is 1.27 (inactive) in assay [1]; 0.697 (inactive) in [3]; -1.44 (inactive) in [4]; -0.249 (inactive) in assay [5]; -2.22 (inactive) in [6]; 0.683 in [7]. Also, the results for the z-score in assay [8], in assay [9] and in assay [10] were -1.47 (inactive), 0.178 (inactive) and 0.748, respectively. This compound also had a composite z-score in [2] of 0.0839.
`C=C(COC)/C(=C/C[C@H](OC(=O)c1ccncc1)c1ccccc1OCCO)c1cnc2ccccc2c1`: the z-score in assay [1] was 0.657 (inactive); in [3], 13 (active); in assay [4], 1.86 (inactive); in assay [5] it was 1.31 (inactive); in assay [6], 0.553 (inactive); in assay [7] it was 0.513. For the same compound, the z-score in assay [8] is -1.85 (inactive); in assay [9], -0.502 (inactive); in assay [10] it was -0.71. Further, the composite z-score in assay [2] came out at 0.401.
